Measurements taken from PubChem BioAssay AID1159580 (chemical genetic matrix, 2015).
Values joined by “and” are separate entries in the source; they are usually repeats but may differ in a detail not shown here. Equal entries are not always repeated. Hit rate of the full screen: of about 5,500 compounds, about 2,000 (36%) were called active. About 18% were inconclusive and are not listed. No stated cut-off is given here; in the data, active means normalized growth mostly below about 0.91 (no sharp cut-off); inconclusive means no clear call, values can overlap the other calls; inactive means mostly above about 0.92. This is one part of the list.

Assay: chemical genetic growth profiling, strain panel (AID 1159580);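 further: tested at 20 µM; growth read once vehicle control cultures reached saturation at 30 °C; 1 = growth at the plate median or of vehicle wells; lower values mean less growth of the strain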
Settings: S. cerevisiae deletion strains, growth OD

Measured: normalized growth

C=CCc1ccccc1OCC(O)CNC(C)C (stereo not given)
inactive: locus YAL013W, strain DEP1, active compounds read low 1 and 0.978 | locus YAL021C, strain ccr4, active compounds read low 1 | locus YAL026C, strain drs2, active compounds read low 1 | locus YAL030W, strain snc1, active compounds read low 0.995 | locus YAL040C, strain CLN3, active compounds read low 0.974 | locus YBL061C, strain skt5, active compounds read low 1 | locus YBR009C, strain hhf1, active compounds read low 0.971 | locus YBR021W, strain FUR4, active compounds read low 0.998 | locus YBR023C, strain chs3, active compounds read low 1 | locus YBR171W, strain sec66, active compounds read low 0.99 | locus YBR229C, strain ROT2, active compounds read low 1 | locus YBR231C, strain swc5, active compounds read low 0.987 | locus YBR279W, strain paf1, active compounds read low 1 | locus YCL011C, strain gbp2, active compounds read low 0.998 | locus YCL016C, strain dcc1, active compounds read low 0.993 | locus YCL029C, strain bik1, active compounds read low 1.02 | locus YCL061C, strain MRC1 (second series), active compounds read low 1 | locus YCL061C, strain MRC1, active compounds read low 0.999 | locus YCL069W, strain vba3, active compounds read low 0.994 | locus YCR088W, strain abp1, active compounds read low 0.992 | locus YDL005C, strain med2, active compounds read low 0.995 | locus YDL035C, strain GPR1, active compounds read low 0.991 | locus YDL040C, strain nat1, active compounds read low 0.995 | locus YDL074C, strain BRE1, active compounds read low 1.01 | locus YDL101C, strain DUN1, active compounds read low 1.01 | locus YDL134C, strain PPH21, active compounds read low 1.01 | locus YDL185W, strain tfp1, active compounds read low 1 | locus YDL192W, strain arf1, active compounds read low 1.02 | locus YDR001C, strain nth1, active compounds read low 1 | locus YDR069C, strain doa4, active compounds read low 0.979 | locus YDR101C, strain arx1, active compounds read low 1.01 | locus YDR137W, strain rgp1, active compounds read low 0.998 | locus YDR150W, strain NUM1, active compounds read low 1 and 1.02 | locus YDR159W, strain sac3, active compounds read low 0.993 | locus YDR162C, strain NBP2, active compounds read low 1 | locus YDR195W, strain ref2 0.913 | locus YDR297W, strain sur2, active compounds read low 1 | locus YDR318W, strain mcm21, active compounds read low 1.01 | locus YDR334W, strain swr1, active compounds read low 0.997 | locus YDR335W, strain msn5, active compounds read low 1 | locus YDR363W, strain ESC2, active compounds read low 0.973 | locus YDR388W, active compounds read low 1 | locus YDR392W, strain spt3, active compounds read low 0.86 | locus YDR502C, strain sam2, active compounds read low 1.01 | locus YEL003W, strain gim4, active compounds read low 0.992 | locus YEL037C, strain rad23, active compounds read low 0.997 | locus YEL061C, strain CIN8 (second series), active compounds read low 1 | locus YEL061C, strain CIN8, active compounds read low 1 | locus YER002W, strain NOP16, active compounds read low 0.975 | locus YER015W, strain faa2, active compounds read low 0.995 | locus YER016W, strain bim1, active compounds read low 0.985 | locus YER110C, active compounds read low 1.02 | locus YER111C, strain swi4, active compounds read low 0.986 | locus YER155C, strain BEM2 (second series), active compounds read low 0.968 | locus YER155C, strain BEM2, active compounds read low 0.999 | locus YER167W, strain BCK2, active compounds read low 1 | locus YFR010W, strain ubp6, active compounds read low 1 | locus YGL078C, strain dbp3, active compounds read low 1.01 | locus YGL086W, strain mad1, active compounds read low 1 | locus YGL167C, strain pmr1, active compounds read low 0.998 | locus YGL173C, strain kem1, active compounds read low 0.997 | locus YGL227W, strain vid30, active compounds read low 0.987 | locus YGL240W, strain doc1, active compounds read low 0.983 | locus YGL248W, strain PDE1, active compounds read low 0.998 | locus YGL253W, strain hxk2, active compounds read low 1 | locus YGR078C, strain PAC10, active compounds read low 1.01 | locus YGR135W, strain pre9, active compounds read low 1.02 | locus YGR229C, strain SMI1, active compounds read low 0.974 | locus YGR252W, strain gcn5, active compounds read low 0.98 | locus YHR013C, strain ard1, active compounds read low 0.943 | locus YHR027C, strain rpn1, active compounds read low 1 | locus YHR030C, strain SLT2, active compounds read low 1 and 0.989 | locus YHR079C, strain IRE1 (second series), active compounds read low 1.01 | locus YHR079C, strain IRE1, active compounds read low 0.972 | locus YHR094C, strain hxt1, active compounds read low 1 | locus YHR129C, strain ARP1, active compounds read low 1.01 | locus YHR142W, strain chs7, active compounds read low 1.01 | locus YHR200W, strain rpn10, active compounds read low 1 | locus YIL066C, strain RNR3, active compounds read low 1.01 | locus YIL073C, strain SPO22, active compounds read low 1.06 | locus YIL125W, strain kgd1, active compounds read low 1.01 | locus YIR030C, strain dcg1, active compounds read low 1.02 | locus YJL092W, strain hpr5, active compounds read low 1 | locus YJL095W, strain BCK1 (second series), active compounds read low 0.995 | locus YJL095W, strain BCK1, active compounds read low 1.02 and 0.978 | locus YJL115W, strain asf1, active compounds read low 1 | locus YJL129C, strain trk1, active compounds read low 0.998 | locus YJL134W, strain LCB3, active compounds read low 0.997 | locus YJL154C, strain vps35, active compounds read low 0.99 | locus YJL164C, strain tpk1, active compounds read low 1.01 | locus YJL166W, strain qcr8, active compounds read low 1 | locus YJL168C, strain set2, active compounds read low 1.01 | locus YJL187C, strain SWE1 (second series), active compounds read low 1.02 | locus YJL187C, strain SWE1, active compounds read low 1.01 | locus YJR043C, strain POL32, active compounds read low 1
